Assay results from PubChem BioAssay AID540300 (National Center for Advancing Translational Sciences (NCATS), 2011).
This is one part of the list. Unmarked numbers belong to inactive results. Calls follow the shape of the dose curve; as a rule, active = well fitted curve in the direction sought with a large enough effect; inconclusive = small, poorly fitted or top-dose-only effect, or another doubt; inactive = no such curve, though single readings can be large or run the other way.

assay: Inhibitors of DNA Polymerase Beta: Hit Validation in Klenow Fragment Assay; details: Klenow exo- polymerase counter-screen, fluorescent DNA substrate; series mostly up to 57.1 µM; activity change, negative = inhibition: at the top concentration
Excerpt: The base excision repair system in human cells is a target for therapeutic modulation of the response to irradiation treatment and DNA-damaging drugs. A key enzyme in this system is the bi-functional DNA polymerase known as DNA polymerase beta (pol b). […] Using an integrated approach involving discovery of small molecule probes for pol b via qHTS and validation by crystallography and kinetics along with cell-based validation experiments, we will test the hypothesis that base excision repair can be strategically modulated in human cells by targeting pol b. Thus, we anticipate the pol b-specific probes emerging from this research will serve as starting points in the development of clinical agents for use in down regulation of DNA base excision repair during therapeutic interventions against cancer. After the completion of the qHTS against the Molecular Libraries Small Molecular Repository (MLSMR), cherry picked compounds were re-affirmed in the primary qHTS pol beta assay and further characterized in several follow-up assays. An E. coli Klenow exo- fragment assay was used as a counter screen assay. The Klenow exo- fragment is a large protein fragment of DNA polymerase which lack exonuclease activity. Measuring compounds activity against the Klenow exo- fragment helps identifying promiscuous compounds. […] NIH Chemical Genomics Center [NCGC] NIH Molecular Libraries Probe Centers Network [MLPCN] MLPCN Grant: MH090863-01 Assay Submitter (PI): Samuel Wilson, National Institute of Environmental Health Sciences (NIEHS), NIH Assay Submitter (PI): Samuel Wilson, National Institute of Environmental Health Sciences (NIEHS), NIH
A stepwise description of the 1536-well assay is shown as described in primary assay. Three microliters of reagents (buffer in column 3 and 4 as negative control and 5nM Klenow enzyme in columns 1, 2, and 5-48) will be dispensed into 1,536-well black solid-bottomed plate. Compounds (23nl) will be transferred via Kalypsys pin tool equipped with 1536-pin array (10nl slotted pins, V&P Scientific, San Diego, CA). The plates will then be incubated for 15 min at room temperature, and 1 µl substrate of tripartate ds DNA (50nM final concentration) will be added to start the reaction and kinetically read twice at 0 min and 10 min on ViewLux reader.

| SMILES | activity change, negative = inhibition |
| --- | --- |
| O=C(c1cc2c(s1)CCC2)N1CCN(c2ccccc2)CC1 | -32% |
| Cc1c(CCC(=O)O)c(=O)oc2c(C)c(OCc3ccccc3Cl)ccc12 | -24.9% |
| COc1cc([C@H](Cc2ccccc2)NC(C)=O)oc(=O)c1 | -12.9% |
| Cc1c(CC(=O)N2CCN(C(=O)C3COc4ccccc4O3)CC2)c(=O)oc2c(O)c(O)ccc12 (stereo not given) | -21.1% |
| CCOc1ccccc1/C=c1\sc2nc(-c3ccco3)nn2c1=O | -37.9% |
| Cc1ccc2nc(-c3ccncc3)cc(C(=O)Nc3ccc(OC(F)F)cc3)c2c1 | -10.5% |
| Cc1ccc(C(=O)Oc2coc(CSc3nnc(NC(=O)c4cccs4)s3)cc2=O)cc1C | -19.3% |
| O=C(CN1CCN(S(=O)(=O)c2cc(Cl)ccc2Cl)CC1)c1ccc(O)c(O)c1 | -17.8% |
| COc1ccc(Cc2nnc(NC(=O)Cc3cccs3)s2)cc1 | -32.8% |
| O=C(Nc1ccc(S(=O)(=O)Nc2nccs2)cc1)c1cc(-c2ccncc2)nc2ccccc12 | -1.27% |
